Outcome data for 71 compounds are collected here from PubChem BioAssay AID1981 (Southern Research Specialized Biocontainment Screening …, 2009).

Out of some 2,200 compounds screened, about 480 (22%) were called active. No rule for the calls is given here. The list is a sample of the results. Entries with a potency or affinity are not part of this list.

A short description of the test: S. Typhimurium GFP fluorescence modified counterscreen for PhoP regulon inhibitor project dose response (AID 1981). Conditions: 4 h; series mostly up to 150 µM. A general note: Counterscreens check selectivity or assay interference.
For `Cc1ncc(C23CC4CC(CC(C4)C2)C3)[nH]1`, the outcome was inactive.
The value for `CCN(CC)c1nc2n(c(=O)n1)CCO2` was “inactive”; that for `COc1ccc2c(c1)cc1n2CCN2CCCN=C12` was “inactive”; that for `C=CCSC1=Nc2sccc2C2=NC(=O)CN12` was “inactive”.
For `COc1ccc(NC(=O)CSc2nccn2-c2ccccc2)cc1` the value was “inactive”; for `O=C(/C=C/c1ccc2c(c1)OCO2)N1CCN(c2ccccc2F)CC1`, “inactive”.
Consider `OC(COCc1cccs1)CN1CCN(c2ccccn2)CC1` (stereo unspecified), for which the compound was called inactive.
As to `N#Cc1c(-c2ccco2)cc(-c2ccc(F)cc2)nc1N`, the compound was classed as inactive.
The value for `CN1CCN(S(=O)(=O)c2ccc(N)cc2)CC1` was “inactive”; that for `CC(C)(C)c1ccc(-c2n[nH]c(=S)n2/N=C/c2ccncc2)cc1` was “inactive”.
As to `CC(Cl)C(=O)NNc1cccc(Cl)n1` (stereo unspecified), the compound was called inactive.
The value for `Cc1nc(N2CCN(Cc3ccc4c(c3)OCO4)CC2)nc2c1C(=O)CC(c1ccco1)C2` (stereo unspecified) was “inactive”; that for `O=C(COC(=O)c1cn(-c2ccccc2)nc1-c1ccccc1)c1cccc([N+](=O)[O-])c1` was “inactive”; that for `O=C(OCc1ccccc1)c1cn(-c2ccccc2)nc1-c1ccncc1` was “inactive”.
For `O=C(NCc1ccccn1)c1cn(-c2ccccc2)nc1-c1ccc(Cl)cc1` the value was “inactive”; for `CCc1ccc(C(c2c(C)nn(-c3ccccc3)c2N)c2c(C)nn(-c3ccccc3)c2N)cc1`, “inactive”; for `O=C(c1ccc(F)cc1)C(CN1CCOCC1)c1ccccc1` (stereo unspecified), “inactive”.
The value for `O=C(NCc1ccccn1)Nc1cccc(Cl)c1` was “inactive”.
Take `COCCNCCOc1ccccc1-c1ccccc1`: the call was inactive.
For `COc1cc(OC)c(NC(=O)Nc2ccc(OC)c(OC)c2)cc1Cl` the value was “inactive”.
`Cc1ccc2cc(CN(CCO)Cc3nnnn3Cc3ccc(F)cc3)c(=O)[nH]c2c1`: the compound was classed as inactive.
The value for `CCOC(=O)C(NS(=O)(=O)c1ccccc1)(C(F)(F)F)P(=O)(OCC(C)C)OCC(C)C` (stereo unspecified) was “inactive”.
For `Cc1cc2cc(CNS(=O)(=O)c3ccc4ccccc4c3)ccc2n1C` the value was “inactive”.
The value for `O=C(c1ccccc1)c1coc2ccc(O)c(Cl)c12` was “inactive”; that for `C#CCOc1ccc(Cl)cc1/C=N/O` was “inactive”.
As to `CC(C)CNC(=O)c1ccc(COc2ccc(Cl)cc2Cl)o1`, the compound was called inactive.
The value for `Cc1ccc(SC(c2ccc(C)cc2)C(Cn2cncn2)C(=O)c2ccccc2)cc1` (stereo unspecified) was “inactive”.
For `Cc1cccc(NC(=S)NC(NC(=O)c2ccco2)C(Cl)(Cl)Cl)c1` (stereo unspecified) the value was “inactive”; for `CCOC(=O)C1=C(C)N=c2s/c(=C\c3ccncc3)c(=O)n2C1c1ccc2c(c1)OCO2` (stereo unspecified), “inactive”; for `CCOc1ccc(S(=O)(=O)NNC(=S)Nc2ccc(Br)cc2)cc1`, “inactive”.
For `CCOC(=O)c1c(NC(=O)COc2ncnc3ccccc23)sc(C)c1CC` the value was “inactive”.
On to `O=C1C(Nc2ccccc2)=C/C(=N/S(=O)(=O)c2cccs2)c2ccccc21`, for which the result was inactive.
For `Cc1cc(C)c2cc(CN(Cc3cccnc3)C(=O)c3ccc(F)cc3)c(Cl)nc2c1` the value was “inactive”; for `COc1ccc(C(C)=O)c2c(O)cccc12`, “inactive”.
Consider `CCN(CC)CCNC(=O)c1cn(CC)c2cc(N3CCN(C(=O)c4ccco4)CC3)c(F)cc2c1=O`, for which the compound was called inactive.
The value for `CN(C)CCNC(=O)c1ccc(COCC(F)(F)F)cc1` was “inactive”; that for `COc1ccc(S(=O)(=O)N2CCN(C(=O)c3c(C)nn(-c4ccccc4)c3Cl)CC2)cc1` was “inactive”; that for `Cn1c(-c2ccc3c(c2)OCO3)cnc1NCc1cccc(Cl)c1` was “inactive”.
For `O=C(NCCN1CCOCC1)c1ccc2ccccc2c1` the value was “inactive”.
For `Fc1ccccc1CCNCc1cccc(Cl)c1Cl` the value was “inactive”; for `O=C(Cc1ccccc1)NCc1ccc(F)cc1`, “inactive”.
As for `c1coc(CNc2c3c(nc4ncnn24)CCCC3)c1`, the result was inactive.
Regarding `O=S(=O)(Nc1ccc2c(c1)nc1n2CCN(Cc2ccccc2)C1)c1ccc(F)cc1`, the result was inactive.
For `CCn1c(SCC(=O)Nc2ccc3c(c2)oc2ccccc23)nnc1-c1ccc(N)cc1`, the call was inactive.
Regarding `CC1(C)CC(=O)C2=C(C1)N(c1ccc(F)cc1)C(N)=C(C#N)C2c1cccs1` (stereo unspecified), the call was inactive.
For `O=C(Oc1ccc(N(Cc2cccs2)C2=NS(=O)(=O)c3ccccc32)cc1)c1ccc(Cl)cc1`, the compound was called inactive.
For the compound `O=C(NCCNc1ccc([N+](=O)[O-])cc1C(F)(F)F)c1ccccc1F`, the compound was classed as inactive.
Consider `O=C(Nc1cnc2ccccc2c1)N1CCOCC1`, for which the result was inactive.
On to `CCOC(=O)N1CCN(S(=O)(=O)c2ccc(C(=O)NNc3nc4c(C)cc(C)cc4s3)cc2)CC1`, for which the compound was classed as inactive.
`O=C(c1ccco1)c1cn(CC(=O)N2CCCc3ccccc32)c2ccccc12`: the call was inactive.
As for `O=c1cc(O)nc(SCc2ccccc2Cl)[nH]1`, the outcome was inactive.
Take `Cc1cc(C(=O)N2CCN(C/C=C/c3ccccc3)CC2)no1`: the compound was called inactive.
The value for `Cc1[nH]c2ccccc2c1C(c1ccncc1)N1CCN(c2ccc(F)cc2)CC1` (stereo unspecified) was “inactive”; that for `Cn1cc(-c2nnnn2-c2cccc(C(F)(F)F)c2)c(C(F)(F)F)n1` was “inactive”.
For `COC(=O)CSc1nc(SCc2ccccc2Cl)nc2c1CCCC2`, the compound was classed as inactive.
For `c1ccc(-c2cc(CSc3nc4ccccc4[nH]3)on2)cc1` the value was “inactive”; for `N#Cc1nc(Cc2cccc3ccccc23)oc1NCCCN1CCOCC1`, “inactive”.
For `Cc1nc2cc(NC(=O)N3CCN(c4ccccn4)CC3)ccc2o1` the value was “inactive”.
The value for `Oc1ccc(C2NCc3ccccc3-n3cccc32)cc1Cl` (stereo unspecified) was “inactive”.
In the case of `CC(=O)c1sc(NC(=O)COc2ccc([N+](=O)[O-])cc2)nc1C`, the call was inactive.
The value for `CCn1c(SCc2ccc(F)cc2)nc2ccccc2c1=O` was “inactive”.
For `CCCCCc1ccc(OCCC[n+]2ccccc2)c(CCCCC)c1` the value was “inactive”; for `O=C(CSC1CCCCC1)Nc1ccccc1Br`, “inactive”.
For `COc1ccc(NC(C)C(=O)Nc2ccc(C(C)(C)C)cc2)cc1Cl` (stereo unspecified) the value was “inactive”; for `Cc1cccc(-n2c(O)c(C=NCc3cccnc3)c(=O)[nH]c2=O)c1C`, “inactive”.
For the compound `Cc1ccc(C(C[N+](=O)[O-])c2c(C)cc3ccccn23)cc1` (stereo unspecified), the result was inactive.
For `O=C(O)CCS(=O)(=O)c1ccc(-c2ccccc2)cc1` the value was “inactive”; for `CNC(=O)CSc1nnc(-c2cccnc2)n1CCc1ccccc1`, “inactive”.
With `Cc1ccc(-c2nc3ccccc3[nH]2)cc1NC(=S)NC(=O)c1ccccc1Br`, the compound was called inactive.
The value for `Cc1ccc(OCc2nnc(SCC(=O)Nc3ccc4c(c3)OCO4)n2C)cc1` was “inactive”; that for `CCOc1ccc(/C(O)=C2\C(=O)C(=O)N(CCN(C)C)C2c2cccc(OC)c2OC)cc1Cl` (stereo unspecified) was “inactive”.
